# Pf Dd2 growth: qHTS Primary assay for Inhibitors of Plasmodium falciparum Dd2 growth in vitro; P. falciparum Dd2 growth, SYBR Green, 72 h; Potency, µM (highest dose often 28.9 µM), for the others: at the top dose activity, negative = inhibition, hits mostly inhibitors; actives 4.3% (n = 120,000); active means well fitted inhibition curve with a large enough effect;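 further: plate controls were DMSO vehicle for no effect and reference drug for full effect; nearly all actives have a fitted effect of over 65% in size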
#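 Infected erythrocytes (Dd2, 0.3% parasitemia, 2.5% hematocrit final) are added to compound in RPMI-1640/Albumax II medium, grown 72 h at 37C in low oxygen, then lysed with saponin/Triton-X containing SYBR Green and read by fluorescence.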
# * = called active by the depositor; i = inactive; [ ] = dose if it differs, or a comment. The entries come from a sample that favours hits as a whole. Potency means the concentration at half of the fitted maximal effect.
SMILES,Pf Dd2 growth
Cc1ccc(CSc2nc3cccnc3n2Cc2ccc(C(=O)NCCc3ccccc3)cc2)cc1,-13%
O=C(Nc1ccc2c(N3CCCC3)ncnc2c1)c1cc(F)ccc1Cl,5µM*
O=C(CCc1c[nH]c2ccccc12)N1CCC(Oc2ncccc2C(=O)N2CCOCC2)C1 (centres undefined),i
CCOC(=O)c1cnc2c(ccc3ccccc32)c1Nc1ccc(OC)cc1OC,0%
O=C(c1ccccn1)N1CCC(c2nc(-c3cccnn3)no2)CC1,3%
COCCCNC(=O)N1CCCCC1c1nc(CCOc2cccc(C)c2)no1 (centres undefined),-25%
COc1ccc(N2CCN(C(=O)CC3CCCCN(C)C3=O)CC2)cc1 (centres undefined),-20%
Cc1cccc(-c2nc(Cn3c(SCc4cccc(C(F)(F)F)c4)nc4ccncc43)c(C)o2)c1,-1%
COc1ccc(-c2ccc3c(c2)C(=O)N2CCN(C(=O)c4ccccc4)C[C@@H]2C(=O)N3)cc1,5µM*
CC(=O)N1CCC([C@@H]2CN(Cc3cccnc3)C[C@H]2CO)CC1,43%
O=C(c1ccc2ncccc2c1)N1CCC(N2CC3CC(C2)[C@H]2CCCC(=O)N2C3)CC1 (some centres undefined),-3%
O=C(NCCC1CCN(Cc2ccccc2)CC1)C1CNCCO1 (centres undefined),10%
C#CCNC(=O)[C@@H]1Cc2cn(Cc3ccncc3)c3cccc(c23)[C@H](CC(C)C)N1,10µM*
O=C(c1ccccc1OCC1CCCN(Cc2cccs2)C1)N1CCCC1 (centres undefined),i
CCc1cn(C[C@H](NC(=O)c2ccco2)C(=O)O)c(=O)[nH]c1=O,4%[44.1 µM]
CC(C)(C)OC(=O)N1CCC(c2c(C(=O)NCCc3ccccc3)cnn2-c2ccc(F)cc2F)CC1,5.6µM*
COc1ccc(C)cc1NC(=O)c1ccc2c(c1)N(C)C1CCCN1C2=O (centres undefined),i
O=C(Nc1nc2n(n1)C(c1ccc(F)cc1)C=C(c1ccccc1)N2)c1ccco1 (centres undefined),10µM*
O=C(Nc1cccc(F)c1)N1Cc2[nH]cnc2C[C@H]1c1nc(-c2ccc(C(F)(F)F)cc2)no1,i
CCCN1CCN(CCCNC(=O)c2cc3c(s2)-c2c(C)cccc2OC3)CC1,i
O=C(Cn1c(=O)n(CC2CCC(C(=O)NCCc3ccccc3)CC2)c(=O)c2ccccc21)Nc1ccccc1 (centres undefined),-11%
COCCNC(=O)[C@H]1C[C@H](Oc2ccccc2)CN1C(=O)c1cccc(C)c1,-5%
O=C(NC1CC1)[C@H]1O[C@H](CCN2CCN(Cc3ccccc3)CC2)CC[C@@H]1O,-13%[44.1 µM]
CCOCC(=O)N1CCCCCCNC(=O)[C@@H]2C[C@@H](c3nc(-c4cccnc4)no3)C[C@@H]21,-4%
CCc1sc(Nc2cccc(C)c2)nc1-c1cc2cccc(OC)c2oc1=O,-1%
SMILES,Pf Dd2 growth
CN1CCC(N2CCC(N3C(=O)C4(CCCCC4)C3c3ccncc3)CC2)CC1 (centres undefined),-1%
O=C(C[C@@H]1C[C@H]2O[C@H](CNC3CCNCC3)[C@@H](O)[C@H]2O1)N1CCOCC1,8%
COc1cc(O)ccc1CN1CCn2nnc(CCC(=O)N3CCCC3)c2C1,-17%
Cc1ccc(-c2noc([C@@H]3Cc4nc[nH]c4CN3Cc3ccccc3)n2)cc1,10µM*
COc1cc2c(cc1OC)C(CNC(=O)c1ccccc1Cl)N(C(=O)Nc1ccccc1F)CC2 (centres undefined),-3%
O=S1(=O)CCN(c2cccc(-c3nc(C4CCOC4)no3)c2)CC1 (centres undefined),2%
CC(C)CN1C(=O)c2ccccc2C(C(=O)Nc2nncs2)C12CCCC2 (centres undefined),13µM*
Cc1c(Cl)cccc1-n1ncc(C(=O)N2CCOCC2)c1C1CCN(C(=O)OC(C)(C)C)CC1,-6%
CC(C)C[C@@H]1N[C@H](C(=O)N2CCOCC2)Cc2cn(Cc3nccn3C)c3cccc1c23,11µM*
COc1ccc(Nc2oc(-c3ccc(COc4ccccc4C)o3)nc2C#N)cc1,11µM*
O=C1NC(=NC2CCCC2)C2(CCCN([S+](=O)([O-])c3cccc(C(F)(F)F)c3)C2)N1c1cccnc1 (centres undefined),-29%
O=C(Nc1cccc(F)c1)[C@@H]1C[C@@H](c2ccc(F)cc2)N([S+](=O)([O-])c2cccnc2)C1,i
O=C(c1ccsc1)N1CCCN(c2cc(-c3ccc(Cl)cc3)[nH]n2)CC1,-4%
Cc1nnnn1-c1cccc(C(=O)N[C@H]2C[C@@H]3OCC[C@H]23)c1,-6%
O=C1C2CN(Cc3ccccc3Cl)CCC2OCCN1Cc1ccccc1 (centres undefined),i
O=C1NCCCCCN(C(=O)C2CC=CC2)[C@H]2CCC[C@@H]12,3%
CCOC(=O)c1c(C)oc2nc(C)nc(NCc3ccccc3OC)c12,8.9µM*
COCCn1c(C)cc(O)c(C(c2ccc(F)cc2)N2CCN(c3ccccc3)CC2)c1=O (centres undefined),i
Cc1ccc(NC(=O)CC2CCCN(c3cn[nH]c(=O)c3)C2)cc1C (centres undefined),i
Cc1noc(C)c1-c1ccc2c(n1)CN(CCOc1ccccc1)C(=O)CO2,i
O=C(Cn1c(SCc2cccc(F)c2)nc2ccncc21)Nc1ccc(Cl)cc1F,28%
CCCCN1C(=O)C(O)(CC(=O)c2ccc(C(C)(C)C)cc2)c2ccccc21 (centres undefined),1.3µM*
CC1(C)CC(C(=O)N2CCC3(CC2)C(=O)Nc2ccccc23)CCO1 (centres undefined),2%
Cc1cc(C)c2nonc2c1S(=O)(=O)N1C[C@@H](N(C)C)[C@H](C(C)C)C1,11µM*
COCC1CN(C)CC12CCN(Cc1ccc(F)cc1F)CC2 (centres undefined),-25%
SMILES,Pf Dd2 growth
O=S(=O)(c1ccccc1)N1CCC(NCC2(O)CNCCOC2)CC1 (centres undefined),2%
CCN(CC)c1ncccc1CNC(=O)COC,-6%
CCc1noc(-c2cn(C3CCN(C(=O)c4ccc(OC(F)(F)F)cc4)CC3)nn2)n1,i
O=C(O)c1ccc(CN2Cc3[nH]cnc3C[C@H]2c2nc(-c3cccc([N+](=O)[O-])c3)no2)cc1,-6%
COCCn1cnc2ccc(-c3cccc(O)c3)nc2c1=O,-8%[44.1 µM]
CC(=O)N1CCCC1c1nc2ccccc2n1Cc1cc(C)ccc1C (centres undefined),-2%
Cn1cccc1CNC(=O)C1c2ccccc2C(=O)N(Cc2ccccc2)C12CCCC2 (centres undefined),i
c1ccc(-c2cn3c(n2)CO[C@@H](CNCc2cccs2)C3)cc1,i
O=C(c1ccc2c(c1)N(Cc1ccc(F)cc1Cl)C(=O)c1ccccc1S2)N1CCC2(CC1)OCCO2,i
COc1ccccc1OC1(C(=O)O)CCN(C(=O)CC2C=CCC2)CC1 (centres undefined),3%
Cc1noc(-c2ccc(OC3CN(S(=O)(=O)c4c(C)nn(C)c4C)C3)cc2)n1,i[5.79 µM]
Cc1cccc(C(=O)N2CC(Oc3ccc(-c4nc(-c5ccccc5)no4)cc3)C2)c1,i[5.79 µM]
Fc1ccccc1N1CCN(Cc2nnc(-c3ccc4c(c3)OCO4)o2)CC1,46%[0.594 µM]
CCCS(=O)(=O)c1c(S(=O)(=O)CCC)c2cc(C(C)(C)C)ccn2c1C(=O)c1ccccc1,2.5µM*
CCCN1CCCC12Cc1ccccc1CN(C(=O)CNC(C)=O)C2 (centres undefined),9%
CC(C)c1ccc(NC(=O)c2cc(S(=O)(=O)NC3CCCCC3)ccc2F)cc1,7.9µM*
O=C(CN1C(=O)NC(c2ccc(Cl)cc2)C2=C1COC2=O)Nc1ccc(Cl)cc1F (centres undefined),-19%
COC(=O)c1c(NC(=O)c2c(OC)cccc2OC)sc2c1CCCC2,18%
Cc1noc2ccc(-c3ccccc3OCc3ccccc3)nc12,-20%[44.1 µM]
COc1ccc(C(=O)N2CCN3C(=O)c4cc(-c5ccc(Cl)cc5)ccc4NC(=O)[C@@H]3C2)cc1,6.3µM*
C#CCNC(=O)C[C@@H]1C[C@@H](C(C)C)[C@H](CO)C=C1C,-9%[44.1 µM]
Cc1nnc2n1CCC(NC(=O)c1ccsc1)CC2 (centres undefined),26%
CCc1nc2c(c(-c3ccc(O)cc3)n1)CCN(C(=O)Nc1ccc(Cl)cc1)CC2,i
O=C(NC1CCN(C(=O)N2CC3CC(C2)[C@H]2CCCC(=O)N2C3)CC1)C1CCC1 (some centres undefined),8%
